Compound activity: PubChem, National Center for Advancing Translational Sciences (NCATS)
The full list was thinned out, with hits kept by preference.
CHX counter = Cycloheximide Counterscreen for Small Molecule Inhibitors of Shiga Toxin | max response, % | cell reporter, cycloheximide protein synthesis inhibition counterscreen | 300,000 tested, 12% active | AID 2314, 2010; in the data active = max response mostly above about 13%, no sharp cut-off; inactive = mostly below about 14%; note: read at 38.3 µM for the half of the compounds with a filed dose; 0% is about no effect
Shiga toxin inh = A qHTS for Small Molecule Inhibitors of Shiga Toxin; Vero cells, Shiga toxin protein synthesis inhibition reporter; inhibition, % at 38.7 µM; 290,000 tested, 9.2% active; AID 2315, 2010; in the data active = inhibition mostly above about 28%, no sharp cut-off; inactive = mostly below about 43%; note: 0% is about no effect
AMA1 RON2 block = qHTS for Inhibitors of AMA1-RON; Towards Development of Antimalarial Drug Lead: Primary Screen; Plasmodium falciparum AMA1 (3D7) - RON2 peptide interaction; AlphaScreen AMA1-biotinylated RON2 peptide binding; Potency, µM (highest dose often 58.2 µM), without a hit: top-dose activity change, negative = inhibition, hits mostly inhibitors; 360,000 tested, 0.2% active; AID 720542, 2013; active = well fitted inhibition curve with a large enough effect; inconclusive = small, poorly fitted or top-dose-only effect; inactive = no such curve, though single readings can be large or run the other way;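 note: potency is the fitted concentration of half-maximal effect; 0% = vehicle wells and -100% = peptide control; nearly all actives have a fitted effect of over 45% in size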
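AMA1 (3D7) with his tag at 25 nM final met compounds first, then biotinylated RON2 peptide at 25 nM; detection used donor plus acceptor beads, 10 µg/mL apiece, read by AlphaScreen after 30 min at room temperature.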
LASV entry inh = qHTS for Inhibitors of binding or entry into cells for Lassa Virus; AID 540256, 2011; Lassa virus pseudotype entry inhibition, cell reporter; Potency, µM (series often up to 37.9 µM), inactives show at the highest dose activity change, negative = inhibition, most hits filed as inhibitors; 300,000 tested, 1.2% active; calls by dose curve; tested in HEK293 cells; note: potency is the fitted concentration of half-maximal effect; % is set by controls: 0 for no effect and ±100 for the full control effect; nearly all actives have a fitted effect of over 50% in size
Marburg entry inh = qHTS for inhibitors of binding or entry into cells for Marburg Virus; Marburg virus pseudotyped entry inhibition, cell reporter; Potency, µM (doses to about 37.8 µM), without a hit: at the highest dose activity change, negative = inhibition, hits mostly inhibitors; 300,000 tested, 1.8% active; AID 540276, 2011; calls by dose curve; tested in HEK293 cells; note: potency is the fitted concentration of half-maximal effect; % is set by controls: 0 for no effect and ±100 for the full control effect
Starred values were filed as active, the others as inactive; ? = inconclusive; · = no result given; [ ] = another dose, or the depositor's remark.

SMILES	CHX counter	Shiga toxin inh	AMA1 RON2 block	LASV entry inh	Marburg entry inh
O=C(CC(O)c1ccncc1)c1ccccc1O (stereo not given)	·	·	26%	?	?
O=C(COC(=O)c1cccc(C(F)(F)F)c1)NC(=O)NC1CCCC1	·	·	7%	3%	-13%
OCCC1CN(CC#Cc2ccccc2)CCN1C1CCCC1 (stereo not given)	0	-2	-6%	-22%[46.1 µM]	1%[46.1 µM]
Cc1ccccc1N1C(=O)CC(Sc2nnc(-c3ccccc3)o2)C1=O (stereo not given)	19*	10	-3%	17%	9%
CCCc1nnc(NC(=O)CCC(=O)N2CCN(Cc3ccc(Cl)cc3)CC2)s1	-7	-6	15%	·	·
Cc1ccc(Nc2ncnc3sc(C)c(C)c23)cc1C	31*	43	-1%	15%	19%
Cc1csc(NC(=O)C2COc3ccccc3O2)n1 (stereo not given)	13*	22	-3%	?	4.5µM*
Cc1cc(SCCOc2ccccc2)nc(N)n1	28*	80*	16%	0%	?
CCCC(=O)N1CCN(c2nc(CC(C)C)c3c(c2C#N)CCC3)CC1	7	17	7%	13µM*	?
COc1ccc(COC(=O)N/N=C2\C[C@@H](O)[C@@H](O)[C@@H]3[C@@H]4C(=O)N(Cc5ccccc5)C(=O)[C@@H]4CC[C@H]23)cc1	·	·	·	·	-25%[14.2 µM]
Cc1ccc(C(=O)N2CCC(C)CC2)cc1C	17*	35*	-3%	-3%	?
CCCN(CCC)CCCNC(=S)Nc1ccc2nc3n(c(=O)c2c1)CCCCC3	-1	-12	14%	?	?
Cc1ccc(-c2nnc(SCCC(=O)N3CCOCC3)o2)cc1	32*	52	9%	?	-11%[46.1 µM]
Cc1cc(C)c2oc(-c3ccc(C)c(NC(=O)/C=C/c4ccco4)c3)nc2c1	·	·	·	25%[46.1 µM]	5%[46.1 µM]
O=[N+]([O-])c1cccc(S(=O)(=O)/N=C(/Nc2ccccc2)c2ccccc2)c1	·	·	12%	8%	?
Cc1ccc(-n2nnnc2SCC(=O)Nc2ccc3c(c2)OCCO3)cc1C	7	9	29%	8%	?
CCOc1cc(/C=C2\CN(CC)C/C(=C\c3ccc(O)c(OCC)c3)C2=O)ccc1O	24*	3	?	5µM*	4.5µM*
S=C(NCCc1ccccc1)Nc1ccc(Cl)cc1	53*	54	20%	4%	20%
COc1ccc(/C=N/n2c(C)nnc2C)c(OC)c1OC	6	68*	5%	13%	-9%
COC(=O)c1cccc(NC(=O)c2cnn(C)c2)c1	·	·	-1%	-1%[46.1 µM]	4%[46.1 µM]
COc1ccc(C(=O)Nc2nc3cc4c(cc3s2)OCCO4)c(OC)c1	24*	80*	15%	·	·
Cc1ccc(-c2nnc(NC(=O)c3ccco3)s2)cc1	28*	96*	3%	?	23%[46.1 µM]
O=C(Nc1ccc2c(c1)OCO2)C1CCCN(S(=O)(=O)c2cccs2)C1 (stereo not given)	2	0	34%	-1%	15%
O=C(Nc1nc(-c2ccco2)c(-c2ccco2)s1)C1CC(=O)N(c2ccc3c(c2)OCCO3)C1 (stereo not given)	12	0	10µM*	-7%	-4%
COc1ccc(SCC(=O)Nc2ccccc2Cl)cc1	7	13	-3%	5%[46.1 µM]	?
SMILES	CHX counter	Shiga toxin inh	AMA1 RON2 block	LASV entry inh	Marburg entry inh
Cc1ccc(N2C(=O)C3C4C=CC(CNC(=S)Nc5ccc(Cl)cc5)(O4)C3C2=O)cc1 (stereo not given)	9.6*	-2	-10%	?	?
COc1ccc(/C=N/NC(=O)c2nonc2N)cc1OC	34*	80*	8%	6%	13%
O=C(CC1(O)C(=O)Nc2ccccc21)c1cccc(-n2cccc2)c1 (stereo not given)	-4	-11	-3%	·	·
O=C(Nc1cccc(Cl)c1Cl)c1ccncc1	12	30	-12%	6%	-11%
c1ccc(-c2csc(NNC3=NCCCCC3)n2)cc1	39*	39	-13%	-2%	?
CC1(CCc2ccccc2)NC(=S)N(c2ccc(Cl)cc2)N1 (stereo not given)	36*	59*	0%[2.32 µM]	?	1%
O=C(COc1ccc(-c2ccccc2)cc1)Nc1cccnc1	·	·	-1%	·	·
CCCCN1C(=O)C(CC(=O)NCCN2CCOCC2)CC(C(=O)N(C)C)=C1C (stereo not given)	·	·	18%	·	·
O=C(Nc1ccccc1)C12CC3CC(C1)CC(n1cnc([N+](=O)[O-])n1)(C3)C2	-5	-9	-1%	6%	-10%
CS(=O)(=O)c1ccccc1C(=O)Nc1nc2ccccc2[nH]1	13	14	16%	?	16%[46.1 µM]
Cc1c(Cl)cccc1NC(=O)CSc1nc(=O)n(Cc2ccco2)c2c1CCC2	·	·	·	-17%[46.1 µM]	·
CCN1CCN(c2cc(C)c3cc(NC(=O)/C=C/c4ccc(OCCC(C)C)cc4)ccc3n2)CC1	·	·	·	26%[46.1 µM]	0%[46.1 µM]
NC(=O)C1CCCN1C(=O)C(Cc1cnc[nH]1)NC(=O)C1CCC(=O)N1 (stereo not given)	-2	11	·	·	·
Cc1nn(-c2nc3ccccc3s2)c(N)c1-c1ccc(Cl)cc1	33*	54*	-20%	29%	28%[46.1 µM]
S=C(Cc1ccccc1)NCCc1ccccc1	·	·	11%	·	·
COc1ccc(-n2nc(C(=O)NCC(=O)N3CC(C)CC(C)C3)c3ccccc3c2=O)cc1OC (stereo not given)	-3	-6	1%	-24%[46.1 µM]	?
O=C(NC(=Nc1nc2ccccc2o1)NC(=O)c1ccccc1)c1ccccc1	-2	15	48%	12%	?
COc1ccc(-c2cnn3c(C)cc(C)nc23)cc1OC	·	·	·	6%[46.1 µM]	·
O=C(N/N=C/c1ccc([N+](=O)[O-])cc1)c1cc(-c2ccc3c(c2)OCO3)n[nH]1	-2	9	-5%	·	·
Nc1ccn([C@@H]2O[C@H](C(=O)N3CCSC3)[C@@H](O)[C@H]2O)c(=O)n1	·	·	-1%	·	·
COc1cccc(-c2nnc(NC(=O)c3ccco3)s2)c1	32*	96*	5%	·	·
CC(=O)Nc1ccc(OCc2ccc(S(=O)(=O)Cc3ccccc3)cc2)cc1	-3	3	-3%	·	·
O=C1C(Cl)=C(N2CCCCC2)C(=O)C(Cl)=C1c1cnc(N2CCCCC2)s1	-3	13	8.9µM*	12µM*	?
COc1ccc(OCC(=O)N/N=C(\C)c2cc3ccccc3o2)cc1	26*	57*	-3%	?	-40%
O=C(Nc1ccc(OCC(=O)N2CCOCC2)cc1)c1cccc(Cl)c1	20	26*	22%	-4%	?
CC(=O)Nc1ccc(S(=O)(=O)N/N=C/c2ccc(C)s2)cc1	48*	73*	-14%	?	-1%
CCOc1ccc(NC(=O)CCn2cccn2)cc1	·	·	·	7%[46.1 µM]	·
Cc1ccc(OCCn2ncc3ccccc3c2=O)c(C)c1	15*	26	12%	·	5%
Cc1[nH]c2ccccc2c1C(=O)COC(=O)C1CC(=O)N(Cc2ccco2)C1 (stereo not given)	-4	-2	-20%	1%	1%
